Source: PubChem
IMPase inh: IMPase inhibition in cells; AID 901; inhibition (IP1 accumulation), % at 46.1 µM; CHO-M1 cells, IP1 accumulation, HTRF TR-FRET ratio; 120,000 tested, under 10 active; P97697; active = well fitted curve in the direction sought with a large enough effect in the signal ratio, not every such curve was filed as active; inconclusive = small, poorly fitted or top-dose-only effect, or a change in a side signal; inactive = no such curve, though single readings can be large or run the other way; the % refers to the signal ratio;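 also: cells stimulated with carbachol in lithium chloride buffer; higher means more IMPase inhibition seen as more IP1 and lower FRET ratio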
Target sequence (P97697 whole entry, looked up): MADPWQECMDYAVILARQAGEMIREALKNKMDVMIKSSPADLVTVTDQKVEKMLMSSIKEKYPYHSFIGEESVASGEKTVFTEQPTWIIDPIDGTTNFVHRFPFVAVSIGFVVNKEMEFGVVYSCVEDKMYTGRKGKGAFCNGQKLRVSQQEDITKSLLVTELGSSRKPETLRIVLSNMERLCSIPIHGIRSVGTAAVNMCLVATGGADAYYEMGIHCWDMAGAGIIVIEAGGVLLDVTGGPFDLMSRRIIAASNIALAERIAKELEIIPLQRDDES
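Elevated IP1 in lysates lowers TR-FRET signal (665/620 ratio and 620 channel reported). Cells were CHO-M1, given carbachol (50 uM as added) plus 50mM LiCl, pH 7.4, 30 min, 37C; compounds titrated up to 46 uM; AC50 by Hill equation.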
HPGD block: HPGD (human) dehydrogenase inhibition; P15428; 150,000 compounds, 4.3% hits; purified HPGD, NADH fluorescence kinetic, PGE2 substrate; Potency, µM, hits mostly inhibitors
Target sequence (P15428 whole entry, looked up): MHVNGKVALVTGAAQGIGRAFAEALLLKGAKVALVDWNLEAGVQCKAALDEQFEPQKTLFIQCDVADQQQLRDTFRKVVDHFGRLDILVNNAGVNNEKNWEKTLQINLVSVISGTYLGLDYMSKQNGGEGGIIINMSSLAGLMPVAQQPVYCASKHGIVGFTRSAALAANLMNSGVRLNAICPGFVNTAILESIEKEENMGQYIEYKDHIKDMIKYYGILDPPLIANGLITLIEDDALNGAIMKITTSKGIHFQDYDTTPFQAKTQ
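20 nM HPGD preincubated 15 min at room temperature with compound in 50 mM Tris-HCl pH 8, 0.01% Tween 20. Started with 1 mM NAD+ and 30 uM prostaglandin E2; NADH fluorescence (360/450 nm) read 5 times over 30-s intervals, last minus first.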
ALDH1A1 block: blocks purified human ALDH1A1 activity; P00352; Purified ALDH1A1, NADH fluorescence, propionaldehyde substrate; Potency, µM (top dose mostly 75.3 µM), most hits filed as inhibitors; 220,000 compounds, 7.3% hits
Large screens that a line does not name were inactive. The list is not random: actives were taken first. Their share in the collection is about 9%. Unless noted, calls follow the shape of the dose curve; as a rule, active = well fitted inhibition curve with a large enough effect (not every such curve was filed as active); inconclusive = small, poorly fitted or top-dose-only effect, or another doubt; inactive = no such curve, though single readings can be large or run the other way.

Fc1ccccc1N1CCN(C(c2cccs2)c2nnnn2CCc2ccccc2)CC1 (stereo unspecified)	ALDH1A1 block inconclusive
O=C(O)c1ccc(COc2ccc(CO)cc2Cl)cc1	HPGD block 16µM
CCOC(=O)C1(CCCc2ccccc2)CCN(C(=O)CCC2=NNC(=O)CC2)CC1	ALDH1A1 block 2µM (no result: IMPase inh, HPGD block)
CN(Cc1ccccc1)S(=O)(=O)c1ccc(N2CCOCC2)nc1	none (no result: IMPase inh, HPGD block)
N#CCc1c(C#N)c(N)nc(N2CCN(C=O)CC2)c1C#N	ALDH1A1 block 7.1µM (no result: IMPase inh, HPGD block)
CCOc1ccc(CNC(=S)N/N=C\c2ccc([N+](=O)[O-])cc2)cc1	ALDH1A1 block 3.16µM
Cc1csc(N/N=C/c2ccc(O)c([N+](=O)[O-])c2)n1	HPGD block inconclusive, ALDH1A1 block inconclusive
Cc1ccc(O)c(C(=O)c2cnc3onc(-c4ccc(F)cc4)c3c2)c1	HPGD block 13µM, ALDH1A1 block 14µM (no result: IMPase inh)
CC1(C)CNc2cc(N)ccc2S1	none (no result: IMPase inh, HPGD block)
CSCC(=O)N1CCCC(CNC(=O)c2ccc(-c3ccccc3)cc2)C1 (stereo unspecified)	ALDH1A1 block 4µM (no result: IMPase inh, HPGD block)
CC1Cc2ccccc2N1C(=S)Nc1ccc(S(N)(=O)=O)cc1 (stereo unspecified)	none (no result: IMPase inh)
Cc1ccc(S(=O)(=O)c2nc(S(C)(=O)=O)sc2N(C)C)cc1	none
C[C@]12CC[C@H](O)CC1=CC[C@H]1[C@@H]2CC[C@@]2(C)C(N(CCO)CCO)CC[C@@H]12 (stereo partly specified)	none (no result: IMPase inh)
O=C(OCCN1CCOCC1)c1ccc(OCCN2CCOCC2)cc1	none
COCCN(C(=O)Nc1ccccc1)c1ccccc1C	none
CCOc1cccc(OCCOc2ccccc2[N+](=O)[O-])c1	none
COc1ccc(COC2OC[C@]3(C)[C@H]4C5=C(CN3C(=O)OC(C)(C)C)[C@H](C)C(CO)C(CO)C5CC[C@@H]24)cc1 (stereo partly specified)	none (no result: IMPase inh)
O=C(c1ccc(SCc2ccco2)c([N+](=O)[O-])c1)N1CCOCC1	none (no result: IMPase inh, HPGD block)
O=C(CSc1nnc(COc2ccccc2)n1Cc1ccco1)Nc1ccc2c(c1)OCCO2	ALDH1A1 block inconclusive
CCC(c1nnnn1Cc1ccco1)N1CCN(C(=O)c2ccco2)CC1 (stereo unspecified)	ALDH1A1 block inconclusive
CC1C(c2ccccc2)N(C)C(c2ccccc2)CC1(O)c1ccccc1 (stereo unspecified)	none
c1ccc(-c2nn3c(Cn4nnc5ccccc54)nnc3s2)cc1	HPGD block 10µM, ALDH1A1 block 3.16µM
O=c1c2ccccc2nc(SCc2nnc(-c3ccccc3Br)o2)n1-c1ccccc1	none
CCCN1C(=O)c2ccc(C(=O)NCc3ccco3)cc2C1=O	ALDH1A1 block 6.31µM
CCc1cc2c(=O)c(-c3ccc(F)cc3)c(C)oc2cc1OCC(=O)O	ALDH1A1 block 35.5µM (no result: IMPase inh, HPGD block)
CC/C(O)=C1\C(=O)CCCC1=NCc1nc2ccccc2[nH]1	none (no result: IMPase inh, HPGD block)
Cc1nn(C)cc1/C=N/NC(=O)Cn1nccc1C	none (no result: IMPase inh)
Cc1nn(CCC(=O)NNC(=S)Nc2ccc(F)cc2)c(C)c1Br	ALDH1A1 block inconclusive (no result: IMPase inh)
Cc1c(C(=O)NN)[nH]c2ccc([N+](=O)[O-])cc12	ALDH1A1 block 7.9µM (no result: IMPase inh, HPGD block)
O=C(CCNC(=O)c1ccc([N+](=O)[O-])cc1)N/N=C/c1ccc(F)cc1	none (no result: IMPase inh, HPGD block)
O=C1[C@@H]2[C@H]3[C@H](O)[C@H](O)C/C(=N/OC[C@@H](O)COCc4ccco4)[C@@H]3CC[C@H]2C(=O)N1c1ccc(F)cc1F	none (no result: IMPase inh, HPGD block)
O=C(CNC(=O)c1cccc(F)c1)N/N=C/c1ccc(O)c([N+](=O)[O-])c1	none
CCOc1cccc(OCCCn2c(-c3ccc(Br)cc3)nc3ccccc3c2=O)c1	none (no result: HPGD block, ALDH1A1 block)
O=C(CSc1nnnn1-c1cccc2c1CCCC2)N1CCCCC1	HPGD block inconclusive, ALDH1A1 block 32µM
Fc1cc2[nH]c(=S)[nH]c2cc1Cl	ALDH1A1 block 31.6µM (no result: IMPase inh, HPGD block)
COc1ccc(-c2noc(CN(C)CCC3CCCCO3)n2)cc1 (stereo unspecified)	none (no result: IMPase inh, HPGD block)
Cc1ccc(NCc2ccccc2-c2nnc(-c3ccccc3Cl)o2)c(C)c1	none (no result: HPGD block, ALDH1A1 block)
O=C(c1ccco1)N1CCN(C(c2ccc(F)cc2)c2nnnn2Cc2cccs2)CC1 (stereo unspecified)	ALDH1A1 block inconclusive
Cc1ccc(NC(=O)C(C)NC(=O)OCc2ccccc2)cc1C (stereo unspecified)	none (no result: IMPase inh, HPGD block)
COc1ccc(NS(=O)(=O)c2cccc(C(=O)O)c2)cc1	IMPase inh inconclusive
CC(=O)NC(=S)Nc1ccc2oc(=O)ccc2c1	ALDH1A1 block 8.91µM (no result: IMPase inh, HPGD block)
O=C1CC(c2ccco2)Cc2nc(NCC3CCCO3)ncc21 (stereo unspecified)	ALDH1A1 block inconclusive
CSc1ccc(C(=S)N2CCN(C(c3ccccc3)c3ccccc3)CC2)cc1	HPGD block 14µM, ALDH1A1 block 2.4µM
CSc1cc(N2CCOCC2)nc(-c2ccccc2Cl)n1	none (no result: IMPase inh)
COc1ccc(CCNC(=O)COc2ccc(S(=O)(=O)NC(C)C)cc2Cl)cc1OC	none
CCN(CC)C(=O)Cn1c(=O)n(Cc2ccc(C(=O)NCc3ccccc3Cl)cc2)c(=O)c2ccccc21	none (no result: HPGD block, ALDH1A1 block)
CCn1c(C)nc2cc(C(=O)NNC(=O)Nc3ccc(Cl)c(Cl)c3)ccc21	none (no result: IMPase inh, HPGD block)
C=CCOC(=O)C1=C(C)NC(=S)NC1/C=C/c1ccccc1 (stereo unspecified)	ALDH1A1 block 0.045µM
CCn1c(C)nc2cc(C(=O)NNC(=S)Nc3ccc(Cl)cc3Cl)ccc21	HPGD block inconclusive, ALDH1A1 block 3.55µM
CCCCc1ncc(CN2CCN(Cc3ccc(C)cc3)C(CCO)C2)[nH]1 (stereo unspecified)	none (no result: IMPase inh, HPGD block)
CCN(CC(=O)Nc1ccc2c(c1)CCC2)Cc1nc2ccccc2c(=O)[nH]1	ALDH1A1 block 14µM
CC1CCCN(C(=O)c2ccc3c(=O)n(C4CCCC4)c(=S)[nH]c3c2)C1 (stereo unspecified)	ALDH1A1 block 3.5µM (no result: IMPase inh, HPGD block)
CC(C)(C)c1ccc(-c2n[nH]c(=S)n2/N=C/c2ccncc2)cc1	HPGD block 11µM (no result: IMPase inh)
COc1cccc([C@@H]2Oc3ccc(Br)cc3C[C@H]2OC(=O)NS(=O)(=O)c2ccc(C)cc2)c1	none (no result: IMPase inh)
O=C(CN(Cc1ccccc1)S(=O)(=O)c1ccccc1)N/N=C/c1ccc([N+](=O)[O-])cc1	none (no result: IMPase inh)
Cc1cccc(C(=O)NC(=S)Nc2ccc(S(=O)(=O)N3CCCCC3)cc2)c1	ALDH1A1 block 8.9µM
CN(C)C(=O)N1CCC(C(=O)NCc2ccccc2Cl)CC1	none
COC(=O)CSC1=C(C#N)C(c2ccccc2)CC(=O)N1 (stereo unspecified)	ALDH1A1 block 16µM
O=C(Cn1c(CO)nc2ccccc21)NC1CCCCCC1	none (no result: IMPase inh, HPGD block)
COc1cc(Br)cc2cc(C(=O)N3CCCCC3C)c(=O)oc12 (stereo unspecified)	HPGD block 13µM, ALDH1A1 block inconclusive
CCOc1ccc(C2C(C#N)=C(N)Oc3cc(C)n(Cc4ccco4)c(=O)c32)cc1OC (stereo unspecified)	IMPase inh inconclusive, ALDH1A1 block inconclusive
CCN(CC(=O)Nc1ccc2c(c1)OCO2)Cc1nc2ccccc2c(=O)[nH]1	ALDH1A1 block inconclusive
CCCCNc1ncnc2c1cnn2-c1ccc(C)cc1C	HPGD block inconclusive, ALDH1A1 block inconclusive
Cc1cc(C(=O)N/N=C/C=C/c2ccccc2[N+](=O)[O-])c(C)o1	ALDH1A1 block 5.62µM (no result: IMPase inh, HPGD block)
CCN(CC(=O)NC(C)(C)C)C(=O)c1ccc(Br)cc1	none (no result: IMPase inh, HPGD block)
C[C@@H]1CC2C3CCC4=CC(=O)C=CC4(C)[C@@]3(F)[C@@H](O)CC2(C)[C@@]1(O)C(=O)CO (stereo partly specified)	none (no result: IMPase inh)
Cn1c(=O)c2[nH]c(CS(=O)(=O)Cc3nc4c([nH]3)c(=O)n(C)c(=O)n4C)nc2n(C)c1=O	ALDH1A1 block inconclusive (no result: IMPase inh)
CN(C)C(=O)c1nnsc1Sc1ccc(Cl)cc1	none (no result: IMPase inh, HPGD block)
CCOC(=O)c1c(NC(=O)CN2CCN(c3ccc(Cl)cc3)CC2)sc(C)c1C	ALDH1A1 block inconclusive
COc1ccc(Cn2c(C3CC3)nc3ccc(NC(=O)c4ccco4)cc3c2=O)cc1	HPGD block inconclusive
O=C(CNC(=O)c1ccc(Oc2ccccc2)cc1)OCc1ccc(Br)cc1	none (no result: IMPase inh)
c1ccc(-n2ncc3c(NCc4ccco4)ncnc32)cc1	HPGD block inconclusive, ALDH1A1 block inconclusive
CN(CC1CCOCC1)C(=O)CC1C(=O)NCCN1Cc1cccc(Oc2ccccc2)c1 (stereo unspecified)	none (no result: IMPase inh, HPGD block)
Cc1cccc(CC(=O)OCn2nnc3ccccc3c2=O)c1	none
